Rows were chosen to be rich in hits. Some 3.1% of all compounds tested hit in one or more screens of this group.
Peg3 promoter: Peg3 promoter-driven luciferase inhibitors, primary screen, cell-based, HeLa, luciferase luminescence. inhibition, % at 20 µM. 360,000 tested, 1.7% active. HeLa PEG-Prom luciferase reporter, overnight. AID 588405, 2011;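 active means inhibition of at least 50% at 20 µM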
ABHD5 PLIN5 PPI: ABHD5-PLIN5 interaction inhibitors, primary screen, cell lysate, split luciferase complementation, luminescence | Split G. princeps luciferase complementation, 4 h | 360,000 tested, 0.78% active | inhibition, % at 4 µM | Perilipin-5 (Homo sapiens) + 1-acylglycerol-3-phosphate O-acyltransferase ABHD5 (Homo … | AID 602281, 2012;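 active means inhibition above the mean inhibition across every tested compound plus 3 SD, cut at about 22% in these data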
Target sequence (Q00G26 whole entry, looked up): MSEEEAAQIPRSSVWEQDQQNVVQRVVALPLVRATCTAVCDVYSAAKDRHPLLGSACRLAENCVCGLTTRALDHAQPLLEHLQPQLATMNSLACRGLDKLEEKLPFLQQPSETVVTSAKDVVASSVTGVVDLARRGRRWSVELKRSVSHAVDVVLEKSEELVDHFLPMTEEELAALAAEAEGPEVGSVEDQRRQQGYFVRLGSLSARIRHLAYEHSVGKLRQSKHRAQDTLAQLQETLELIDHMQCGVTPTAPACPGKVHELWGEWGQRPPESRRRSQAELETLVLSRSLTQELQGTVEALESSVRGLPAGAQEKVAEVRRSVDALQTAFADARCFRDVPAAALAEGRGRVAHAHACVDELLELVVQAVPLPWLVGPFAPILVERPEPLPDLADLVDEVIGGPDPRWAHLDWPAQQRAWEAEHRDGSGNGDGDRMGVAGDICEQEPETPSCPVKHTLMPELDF
Target sequence (Q8WTS1 whole entry, looked up): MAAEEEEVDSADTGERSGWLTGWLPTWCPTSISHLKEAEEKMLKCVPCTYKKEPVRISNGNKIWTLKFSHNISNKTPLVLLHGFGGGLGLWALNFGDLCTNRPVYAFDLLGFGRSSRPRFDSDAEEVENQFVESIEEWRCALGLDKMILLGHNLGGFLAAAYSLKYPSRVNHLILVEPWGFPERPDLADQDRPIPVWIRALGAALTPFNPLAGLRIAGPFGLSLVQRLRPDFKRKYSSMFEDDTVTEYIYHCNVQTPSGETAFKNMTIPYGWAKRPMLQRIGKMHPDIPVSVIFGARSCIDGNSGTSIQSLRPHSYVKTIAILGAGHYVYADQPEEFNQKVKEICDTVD
CF NFkB inh: inhibitors of PAF-induced NF-kB signaling, primary screen, cell-based, GFP fluorescence, uHTS; KKLEB NF-kB-GFP reporter, GFP fluorescence overnight; inhibition, % at 5 µM; 360,000 tested, 0.86% active; AID 588850, 2011;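 active means at least 50% inhibition at 5 µM, scaled per plate between neutral and stimulator controls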;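 further: PAF is a Pseudomonas aeruginosa culture filtrate used as stimulus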
KKLEB tox: cytotoxicity in KKLEB CF airway cells, primary screen, cytotoxicity control for CF NF-kB inhibitor project, cell-based, uHTS, fluorescence assay plates | KKLEB CF airway cells viability, ATPlite luminescence, overnight; stronger effect = lower value; cells stimulated with P. aeruginosa culture filtrate | activity change (cytotoxicity), % at 5 µM | 360,000 tested, 0.36% active | AID 602141, 2011;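 active means corrected activity change at or below -50% at 5 µM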
HIF-2a inh: HIF-2a reporter inhibitors, primary screen, luminescence, 786-0 RCC cells; 786-0 RCC cells HIF-2a reporter, luciferase luminescence, overnight; inhibition, % at 18.8 µM; 360,000 tested, 0.72% active; AID 624352, 2012;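 active means inhibition of the luminescence signal of 40% or more relative to plate controls, in a single-dose primary screen at 18.75 µM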
TRPM1 prom inh: inhibitors of MITF-dependent TRPM1 promoter reporter, primary screen, cell-based, SK-MEL-5, single point, luciferase | SK-MEL-5 TRPM1 promoter luciferase, 24 h | inhibition, % at 12.5 µM | 330,000 tested, 0.83% active | AID 488899, 2010;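 active means mean inhibition across replicates of 60% or more, whatever share of single replicates reaches that level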
Large screens that a line does not name were inactive; ! = not confirmed by another sample.

CCC(=O)Nc1ccc(NC(=O)c2oc3ccccc3c2C)cc1	HIF-2a inh 62
CCOC(=O)c1ccc(-c2ccc(/C=C(\C#N)C(=O)NCc3cccs3)o2)cc1	Peg3 promoter 72
CC1=CC(=O)c2ccccc2C1=O	CF NFkB inh 62
Cc1cccc(CN2C(=O)c3ccccc3Sc3ccc(C(=O)NCCCN4CCOCC4)cc32)c1	none
Cc1ccc(C)c(N2N=C(C(=O)Nc3ccccc3N3CCOCC3)CCC2=O)c1	Peg3 promoter 67.2
Cc1cccc2cc3c(N)c(C(=O)Nc4ccc(N5CCOCC5)cc4)sc3nc12	Peg3 promoter 56
Cc1cc(Cl)c2oc(C(=O)N3CCN(c4ccncc4)CC3)c(C)c2c1	Peg3 promoter 92
C/C(=N/NC(=O)c1nnn(-c2nonc2N)c1CSc1ccc(Cl)cc1)c1ccncc1	none (no result: TRPM1 prom inh)
COc1cccc(COC(=O)Nc2ccccc2)c1OC	none (no result: TRPM1 prom inh)
COc1ccc(CNC(=O)Nc2nc(C(N)CCc3ccccc3)cs2)cc1 (centres undefined)	Peg3 promoter 88.0 (no result: TRPM1 prom inh)
NC1=C(c2ccccc2)C(=O)NC1=O	none
CCCc1[nH]nc2c1C(c1cn[nH]c1-c1ccc(F)cc1)C(C#N)=C(N)O2 (centres undefined)	TRPM1 prom inh 61
c1ccc(/N=C2\N=C(Nc3ccccn3)c3ccccc32)nc1	Peg3 promoter 64
O=[N+]([O-])c1cc(C(F)(F)F)cc([N+](=O)[O-])c1NCCNC(=S)Nc1ccc(Cl)c(Cl)c1	Peg3 promoter 53
Cn1c(=O)[nH]c(=O)c2c1nc(Br)n2Cc1ccccc1Cl	none
CC1(C(=O)NCc2cccc(Cl)c2)Cc2c(-c3cccc(C(N)=O)c3)ccnc2O1 (centres undefined)	none (no result: TRPM1 prom inh)
COc1ccc(NC(=O)C(c2ccnc3ccccc23)n2c(=O)c(-c3ccccc3)nc3ccccc32)cc1 (centres undefined)	none (no result: Peg3 promoter, CF NFkB inh, KKLEB tox, TRPM1 prom inh)
Cc1oc2c(Cl)c(Cl)c(O)c(CN(C)C)c2c1C(=O)c1ccc(Cl)cc1	CF NFkB inh 50.7
CCc1ccc(S(=O)(=O)Nc2cc(SCC(=O)O)c(O)c3ccccc23)cc1	CF NFkB inh 63.7
CC(C)C(=O)NCC(c1ccc2c(c1)OCO2)N1CCOCC1 (centres undefined)	none
CCC(C)NCC(=O)Nc1ccc(-c2nc3cc(NC(=O)CNC(C)CC)ccc3o2)cc1 (centres undefined)	Peg3 promoter 108.4, TRPM1 prom inh 84.0
CN(Cc1ccccc1)C(=O)c1ccc(Nc2nc(C(N)Cc3ccc(C(F)(F)F)cc3)cs2)nc1 (centres undefined)	Peg3 promoter 95 (no result: TRPM1 prom inh)
CC(C)(C)C(=O)/C=c1\s/c(=C\c2ccc(-c3ccc([N+](=O)[O-])cc3)o2)c(=O)n1CC(=O)NC(N)=O	Peg3 promoter 54.7
CC(C)CC1NC(=O)N(Cc2cc(=O)n3ccsc3n2)C1=O (centres undefined)	none
CCC(=O)[C@@]1(C)[C@H](C)C[C@H]2[C@@H]3CCC4=CC(=O)C=C[C@]4(C)[C@H]3[C@@H](O)C[C@@]21C	CF NFkB inh 72
Cc1ccc(NC(=O)CSc2nc3ccc(Nc4nc(N5CCOCC5)nc(N5CCOCC5)n4)cc3s2)cc1	none
CN1C(=O)c2ccccc2Sc2ccc(NC(=O)NC3CC3)cc21	ABHD5 PLIN5 PPI 25
COCCCN(Cc1ccco1)C(=O)CSc1nc2ncccc2[nH]1	none
N=C(N)c1ccc(N=Nc2c(O)ccc3c2[nH]c2ccccc23)cc1	Peg3 promoter 98.0
CN(C)S(=O)(=O)c1ccc(C(=O)/C=C/c2cccnc2)cc1	Peg3 promoter 100.5
Cc1ccc(C(=O)CC(=O)COc2ccc(Cl)cc2)cc1	none
CCN1/C(=C/C(C)=C/c2sc3ccccc3[n+]2CC)Sc2ccccc21	Peg3 promoter 104, HIF-2a inh 95, TRPM1 prom inh 103
CCNc1nc(NC(C)(C)C)nc(Oc2ccc(=O)n(-c3ccccc3)n2)n1	none
O=C(Nc1nccs1)C1CC(=O)N(CCc2ccccc2)C1 (centres undefined)	none
O=C1c2ccccc2C(=O)c2cc(N3CCCCC3)ccc21	KKLEB tox -63
CC(C)(C)OC(=O)CC[C@@H](C(=O)NCCCCCCCCCCC(=O)N1CCN(C(=O)OC(C)(C)C)CC1)n1cc(CCCCCNC(=O)OC(C)(C)C)nn1	none
COc1ccc(C(CCNCc2ccc(OC(C)C)cc2)C(C)C)cc1 (centres undefined)	none (no result: TRPM1 prom inh)
CCSc1ccccc1C(=O)n1nnc2ccccc21	Peg3 promoter 70, CF NFkB inh 61, TRPM1 prom inh 69
COc1cc(SC)ccc1C(=O)Nc1ccc(Cl)cn1	KKLEB tox -69, HIF-2a inh 53
Cn1c(C(=O)OCC(=O)NCc2ccco2)cc2sccc21	ABHD5 PLIN5 PPI 23.1
CCN(CC)CCN1C(=O)C(=O)/C(=C(/O)c2ccc(S(=O)(=O)N3CCOCC3)cc2)C1c1ccc(C(C)(C)C)cc1 (centres undefined)	none
Cc1cccc(OCCN2CSC(=S)N(C)C2)c1	Peg3 promoter 57
COc1ccc2[nH]c3c(C)c4ccncc4c(C)c3c2c1	Peg3 promoter 107, CF NFkB inh 78, TRPM1 prom inh 95
COc1ccc(OC)c(CN2CCN(C(=O)c3ccc(C)c(S(=O)(=O)Nc4ccccc4OC)c3)CC2)c1	none
CCCCCCCC(=O)Nc1ccc(C(=O)N/N=C/c2cccc([N+](=O)[O-])c2)cc1	Peg3 promoter 101.3, TRPM1 prom inh 72.4
CCN1CCN(Cc2ccc(NC(=O)c3cc(NC(=O)N4CCNC4=O)cc(OC)c3)cc2C(F)(F)F)CC1	Peg3 promoter 97!
CC(C)(C)n1nnnc1C(c1ccccc1)N1CCN(c2ccc(C(F)(F)F)cn2)CC1 (centres undefined)	none (no result: Peg3 promoter, CF NFkB inh, KKLEB tox, TRPM1 prom inh)
CCCc1ccc(Oc2cn[nH]c2-c2ccc(O)c(C)c2O)cc1	CF NFkB inh 53.0
Cn1cc(/C=N/n2cnc3sc4c(c3c2=O)CCCC4)c2ccccc21	none
Oc1c(Br)cc(Cl)cc1C=Nc1ccc(N2CCOCC2)cc1	none
CCN(CC)S(=O)(=O)c1cccc(C(=O)N/N=C/c2ccc(O)c(O)c2O)c1	none
O=C(O)c1ccc(Nc2nc(-c3ccc([N+](=O)[O-])cc3)nc3ccccc23)cc1	none
CN1c2ccccc2SC2C(c3ccccc3)=NOC21 (centres undefined)	none (no result: TRPM1 prom inh)
O=C(CN1CCC(C(=O)O)CC1)Nc1ccccc1Oc1ccccc1	none (no result: TRPM1 prom inh)
Cc1ccc(NC(=S)NNC(=S)Nc2ccc(C)cc2C)cc1	CF NFkB inh 57
